Laboratory results as given in PubChem BioAssay (NCI).
This is part of a sample that, as a whole, favours compounds with a hit. Of some 79,000 tested, about 15% had one in any assay. The source made the active and inactive calls. Rule as the data show it: active = growth inhibition above about 70%; inactive = the rest.

Key:
[1] = NCI Yeast Anticancer Drug Screen. Data for the rad50 strain (AID 155);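 also: 0% = growth of vehicle-only cultures of the same strain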; conditions: S. cerevisiae rad50 strain growth inhibition; at 50.0 µM; hits give high values
In short: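 DNA repair mutant yeast, compound exposure, growth read-out; inhibition is taken relative to vehicle.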

[2] = NCI Yeast Anticancer Drug Screen. Data for the mec2-1 strain (AID 157); conditions: S. cerevisiae mec2-1 strain, at 50.0 µM, hits give high values
In short: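 Strain: mec2-1 (DNA repair/cell cycle alteration). Compound exposure, then growth measured; inhibition expressed relative to vehicle.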

[3] = NCI Yeast Anticancer Drug Screen. Data for the sgs1 mgt1 strain (AID 161);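 also: 0% = growth of cultures given vehicle only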; conditions: S. cerevisiae sgs1 mgt1 strain, at 50.0 µM, hits give high values
In short: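 Read-out: growth inhibition vs vehicle controls. Cells: mutant yeast strain deficient in DNA damage repair.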

[4] = NCI Yeast Anticancer Drug Screen. Data for the cln2 rad14 strain (AID 165);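 also: 0% = growth equal to vehicle treated cultures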; conditions: S. cerevisiae cln2 rad14 strain, at 50.0 µM, hits give high values
In short: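 Compounds are applied to the cln2 rad14 yeast strain, and growth is then compared with that of vehicle-treated cultures to give inhibition.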

[5] = NCI Yeast Anticancer Drug Screen. Data for the bub3 strain (AID 167); conditions: S. cerevisiae bub3 mutant strain, at 50.0 µM, hits give high values
In short: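 In this screen, a yeast mutant lacking normal mitotic checkpoint function is challenged with compound. Relative growth versus vehicle gives the inhibition value.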

[6] = NCI Yeast Anticancer Drug Screen. Data for the mlh1 rad18 strain (AID 175); conditions: S. cerevisiae mlh1 rad18 strain growth inhibition; at 50.0 µM; hits give high values
In short: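 Read-out is yeast growth inhibition, calculated against vehicle-only controls. The compound was applied to a strain engineered with DNA damage repair alterations.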

Measured: growth inhibition

O=C(O)c1cccc2c1C(=O)c1c(O)cccc1C2=O
inactive: [1] 35.9% | [2] 19.9% | [3] 42.4% | [4] 25.9% | [5] 13.2% | [6] 30.2%

CCOC(=O)Cc1nc2sc3c(c2c(=O)[nH]1)CCCC3
inactive: [1] 10.4% | [2] 1.8% | [3] 22.4% | [4] -0.9% | [5] 3.9% | [6] 17.2%

COP(=O)(OC)/C(=C\c1cn(C(c2ccccc2)(c2ccccc2)c2ccccc2)cn1)NC(C)=O
inactive: [1] -9.65% | [2] -32% | [3] -11.4% | [4] -22.1% | [5] -19.1% | [6] -10.2%

COc1nc2c(c(=O)n1C)N(C(C)=O)C1C(N2)OCC(OC(C)=O)C1OC(C)=O (configuration not stated)
inactive: [1] -13.4% | [2] 8.65% | [3] -2.55% | [4] 5.45% | [5] -7.6% | [6] -32.1%

O=C(Cl)c1cc(-c2ccccc2)nc2c(Cl)cccc12
inactive: [1] 46.1% | [2] 39.4% | [3] 43% | [4] 39.1% | [5] 40.5% | [6] 38%

OCCN(CCO)c1ncnc2c1ncn2Cc1ccccc1
inactive: [1] -7.15% | [2] -7.5% | [3] -7.05% | [4] -42.2% | [5] 8.15% | [6] -20.2%

CN(C)CCNC(=O)c1cc([N+](=O)[O-])cn1C
inactive: [1] 10.9% | [2] -1.4% | [3] 9.15% | [4] 7.65% | [5] 1.25% | [6] -68.2%

Cc1cccc(N=C(Nc2cccc(C)n2)Nc2cccc(C)n2)n1
inactive: [1] 31.3% | [2] 15.8% | [3] 35.6% | [4] 36.9% | [5] 25.9% | [6] 31.1%

Brc1cc(Br)c(-c2c(Br)cc(Br)cc2Br)c(Br)c1
inactive: [1] -20.8% | [2] -30.2% | [3] -16.1% | [4] 4.2% | [5] -7.5% | [6] -15.7%

O=C1NCC2(CCCCCC2)O1
inactive: [1] 5.15% | [2] -0.65% | [3] 13.2% | [4] 4.95% | [5] -3.9% | [6] 6.15%

Cc1ccc2oc(=O)c3c(O)c4cccc(OC5OC(C)C6O[C@@H](c7ccccc7)OC6C5OC5OC(C)C(O)C(O)C5O)c4c4oc(=O)c1c2c34 (some centres not stated)
active: [1] 87.2% | [2] 89.7% | [3] 91.5% | [4] 83.6% | [5] 89.7% | [6] 75.4%

CC1(C)OC2OC(C(O)COC(=O)c3ccccc3)C(Cl)C2O1 (configuration not stated)
inactive: [1] 26.6% | [2] 8.35% | [3] -1.6% | [4] -5.5% | [5] 14.2% | [6] 39.3%

COc1ccc2nc(CC(C)C)c3c(c2c1)-c1ccccc1C3=O
inactive: [1] 1.35% | [2] -8.8% | [3] -10.2% | [4] -12.2% | [5] -0.35% | [6] -12.2%

Nc1ccc(Br)cc1C(=O)O
inactive: [1] 4.2% | [2] -1.15% | [3] -17.4% | [4] -3.2% | [5] 23.6% | [6] -3.3%

CCOC(=O)Nc1cc(Nc2ccc(Cl)cc2)c2nc(-c3ccc(Cl)cc3)c(-c3ccc(Cl)cc3)nc2n1
inactive: [1] 44.7% | [2] -0.9% | [3] 36.1% | [4] 20.9% | [5] -0.75% | [6] 8.8%

O=C(O)C(C1=CCCCC1)C1(O)CCCCC1 (configuration not stated)
inactive: [1] -9.15% | [2] -5.45% | [3] 17.6% | [4] -5.85% | [5] -0.65% | [6] 12.7%

Brc1cncc(Br)c1
inactive: [1] 31.9% | [2] -9.35% | [3] -13.3% | [4] -2.1% | [5] -12.2% | [6] 1.4%

Clc1ccc(C(n2cc(Br)cn2)n2cc(Br)cn2)cc1
active: [1] 89.6% | [2] 90.8% | [3] 90.7% | [4] 90.2% | [5] 91% | [6] 87.5%

CC(NCCCNC(C)C(=O)O)C(=O)O (configuration not stated)
inactive: [1] 21.8% | [2] 1.45% | [3] 26.8% | [4] 32.3% | [5] 11.1% | [6] 13.4%

O=CNCC(O)c1ccc2c(c1)[nH]c1ccccc12 (configuration not stated)
inactive: [1] 30.6% | [2] -16.2% | [3] -1.45% | [4] -10.3% | [5] 19% | [6] 47.4%

Cn1nc(-c2ccccc2)c(C(=O)/C=C/c2ccccc2)c(N2CCCC2)c1=O
inactive: [1] -22.1% | [2] -11.2% | [3] 3.2% | [4] -4.15% | [5] -21.1% | [6] -19.2%

CC1=C(C(=O)NCc2ccccc2)C(c2ccc(Cl)c(Cl)c2)C(C(=O)NCc2ccccc2)=C(C)N1
inactive: [1] -10.9% | [2] 12.2% | [3] -21.1% | [4] 21.2% | [5] -12.4% | [6] -18.9%

CNC(=O)Nc1[nH]c(=O)ncc1Cl
inactive: [1] 6.45% | [2] -0.35% | [3] 8.95% | [4] -5.1% | [5] 16.2% | [6] 5.2%

O=C1NC(CCl)(CCl)CO1
inactive: [1] 4.15% | [2] 8.85% | [3] -1.7% | [4] 5.45% | [5] -2.05% | [6] 10.1%

CC(C)OC(=O)NC1CCC2CCCCC2C1 (configuration not stated)
inactive: [1] 2.7% | [2] 11.5% | [3] -8.3% | [4] -19.9% | [5] 15.7% | [6] -4.75%

COc1ccc(Cl)cc1NC(=O)Nc1cc(C)ccc1Cl
inactive: [1] -8.35% | [2] 25.8% | [3] 27.4% | [4] -25.2% | [5] 28.8% | [6] 9.9%

COc1ccc(CCN2C(CC(=O)c3ccccc3)CCCC2CC(=O)c2ccccc2)cc1 (configuration not stated)
inactive: [1] -29.6% | [2] -29.1% | [3] -23.8% | [4] -0.8% | [5] -17.5% | [6] -18.7%

CCCCCc1c2nc(c(CCCCC)c3ccc([nH]3)c(CCCCC)c3ccc([nH]3)c(CCCCC)c3nc1C=C3)C=C2
inactive: [1] 0.1% | [2] -11.8% | [3] -10.3% | [4] 23.1% | [5] -10.5% | [6] -15.6%

CCOC(=O)C1C(c2ccc(N(C)C)cc2)c2cc3c(cc2OC1(C)N1CCCC1)OCO3 (configuration not stated)
inactive: [1] -13.6% | [2] 9.1% | [3] -2.1% | [4] 14.3% | [5] -3.15% | [6] 2.85%

CC(=O)Nc1ccc(-c2nnc(SCC(=O)Nc3ccccc3)o2)cc1
inactive: [1] 2.3% | [2] 6.8% | [3] -4.95% | [4] -1.8% | [5] -14.6% | [6] -8.55%

O/N=C1/CC2(N3CCOCC3)C3CC/C(=N\O)C2CC1(Cc1ccccc1)C3 (configuration not stated)
inactive: [1] 2.75% | [2] 0.25% | [3] 17.1% | [4] 27.7% | [5] -11.2% | [6] -10%

CN(C)c1ccccc1CC(=O)Nc1ccccc1
inactive: [1] -12.6% | [2] 4.45% | [3] -5.85% | [4] -21.8% | [5] 1.9% | [6] 3.1%

CCOC(=O)C1CC(C)c2[nH]c3ccccc3c21 (configuration not stated)
inactive: [1] 2.2% | [2] 6.9% | [3] -5.15% | [4] -25% | [5] -12% | [6] -13%

Cc1ccc(C2(C)CC/C(=N/N=C3/CCC(C)(c4ccc(C)c(C)c4)c4cc(C)c(C)cc43)c3cc(C)c(C)cc32)cc1C (configuration not stated)
inactive: [1] -17% | [2] -13.8% | [3] -27.9% | [4] -40.6% | [5] -11.4% | [6] -12.4%

CC(=Nc1ccccc1)Nc1ccccc1
inactive: [1] -5.45% | [2] 3.3% | [3] 18.1% | [4] -20.6% | [5] 4.7% | [6] 48.1%

CC(C)c1ccc(/C(O)=C/C(=O)C(=O)/C=C(/O)c2ccc(C(C)C)cc2)cc1
inactive: [1] 31.4% | [2] 2.25% | [3] 1.25% | [4] 9.6% | [5] 2.5% | [6] 10.7%

N#Cc1ccccc1-c1ccccc1/C=C/C(=O)O
inactive: [1] -20.4% | [2] -5.9% | [3] -9.5% | [4] 11.8% | [5] -8% | [6] 12.4%
